Measurements taken from PubChem BioAssay AID624267 (The Scripps Research Institute Molecular Screening Center, 2012).
The whole screen tested about 360,000 compounds, of which about 1,400 (0.39%) were called active. Many of the other results were omitted from the sample, so actives are more common in it than they were. Unmarked numbers belong to inactive results. No stated cut-off is given here; in the data, active means inhibition above about 21%; inactive means the rest.

biological target: Receptor-interacting serine/threonine-protein kinase 2 (Homo sapiens) (UniProt O43353); test: inhibitors of RIPK2 association with NOD2 – fluorescence, CHO cells, BLA complementation, primary screen (AID 624267); conditions: CHO BLA complementation NOD2-RIPK2, CCF4 ratio; at 4.98 µM; active compounds read high;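 further: 0% = vehicle only and 100% = reference blocker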
Sequence (O43353 whole entry, looked up): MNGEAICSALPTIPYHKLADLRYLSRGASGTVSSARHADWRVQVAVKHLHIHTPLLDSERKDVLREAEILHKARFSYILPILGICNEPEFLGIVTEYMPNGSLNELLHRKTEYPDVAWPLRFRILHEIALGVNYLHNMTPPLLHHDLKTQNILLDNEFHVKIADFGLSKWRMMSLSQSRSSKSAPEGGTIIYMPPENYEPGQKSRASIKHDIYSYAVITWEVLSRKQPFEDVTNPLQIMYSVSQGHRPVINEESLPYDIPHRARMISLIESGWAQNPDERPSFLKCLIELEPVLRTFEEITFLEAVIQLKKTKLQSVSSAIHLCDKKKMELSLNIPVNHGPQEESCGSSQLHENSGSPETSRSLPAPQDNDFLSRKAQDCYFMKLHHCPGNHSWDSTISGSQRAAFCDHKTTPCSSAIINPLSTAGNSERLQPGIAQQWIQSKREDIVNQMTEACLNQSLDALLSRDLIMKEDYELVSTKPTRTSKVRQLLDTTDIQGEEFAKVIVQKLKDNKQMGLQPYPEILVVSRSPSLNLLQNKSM

Structure (SMILES) | inhibition
CCN1CCN(Cc2cc(OC)c3c(c2)OCO3)CC1 | -5.64%
Cc1ccc2c(c1)C1CN(C)CCC1N2C(=O)Cn1nnc(-c2ccccc2F)n1 (stereo not given) | -3.9%
CC(C(=O)Nc1ccc(Cl)cc1Cl)N1CC=C(c2ccccc2)CC1 (stereo not given) | -16.5%
CNCC(O)c1cc(F)c(OCc2ccccc2)c(OCc2ccccc2)c1F (stereo not given) | -9.31%
COC(=O)C1=C(c2ccc(Cl)c(C(F)(F)F)c2)C[C@@H]2CC[C@H]1N2C(=O)NC1CC1 | -1.54%
c1ccc(CCNC2CCCCCC2)cc1 | -21.6%
CCOC(=O)c1cccc(C2=C(CNC(=O)c3ccncc3)[C@H]3CC[C@@H](C2)N3Cc2ccccc2)c1 | -12.2%
CN(C)CC1Oc2ccccc2OC1(O)c1ccccc1 (stereo not given) | 54.1% (active)
CC[C@H]1CC2CN3CCc4c([nH]c5ccccc45)C(C(=O)OC)(C2)C13 (stereo not given in full) | -13.6%
CC(=O)OC1C2(CC3N4C(=O)C5(CO)SSC4(CC31O)C(=O)N5C)OC(C)C(C)(C)C2=O (stereo not given) | 63.9% (active)
COc1ccccc1NC(=O)N1C[C@@H]2C[C@@H](C1)c1cccc(=O)n1C2 | -9.61%
CCOC(=O)[C@]12Cc3cc(OC)ccc3[C@H]1N(C(C)C)C(=O)c1ccccc12 | -1.01%
CC(=NCc1ccc2c(c1)OCO2)c1c(O)[nH]c(=O)[nH]c1=O | 4.27%
CCOC(=O)[C@]12Cc3ccccc3[C@H]1N(C1CCCCC1)C(=O)c1cc(OC)ccc12 | 43.5% (active)
COc1cc(OC)cc(C2(C#N)CCN(C)CC2)c1 | -12.2%
